Measurements as given in PubChem BioAssay AID686933 (National Center for Advancing Translational Sciences (NCATS), 2013).
Records with an inconclusive call do not appear. Unmarked numbers belong to inactive results. Calls follow the shape of the dose curve; as a rule, active = well fitted inhibition curve with a large enough effect; inconclusive = small, poorly fitted or top-dose-only effect; inactive = flat fitted curve, though single readings scatter.

Each molecule was assayed against Luciferin 4-monooxygenase (Photinus pyralis) (UniProt P08659) (assay: qHTS screen for small molecules that inhibit ELG1-dependent DNA repair: SAR in Biochemical Luciferin Assay). Details: purified firefly luciferase, luciferin luminescence counter-screen; series mostly up to 57.5 µM; activity change, negative = inhibition: at the top concentration.
Description: Cancer cells divide rapidly compared to normal cells in the body. During cell division, cancer cells need to duplicate their genome by DNA replication. The failure of genome duplication leads to cancer cells' death. Therefore, inhibitors of DNA replication could specifically kill cancer cells. Based on this concept, many chemotherapeutic agents were developed and have been used to treat cancer patients. However, there are a limited number of agents available in the clinical setting, and some of those that do exist have low efficacy and severe side effects. Therefore, if we can find the compounds that effectively block DNA replication either by directly damaging DNA or by inhibiting other cellular mechanisms, the options for cancer treatment will be broadened. With this in mind, we developed a quantitative high-throughput ELG1-luciferase reporter gene assay. Small molecules that specifically block ELG1 function in response to DNA damage can be identified by monitoring the suppression of luciferase activity. Since ELG1 defines a pathway for repairing DNA damage, agents blocking ELG1 function can be used to sensitize cancer cells to chemotherapeutic agents whose mechanism of action involves the induction of DNA damage. This counter assay is a luciferase assay, that following treatment with putative ELG1 antagonists, aims to eliminate luciferase enhancers/inhibitors. NIH Molecular Libraries Probe Production Network [MLPCN] NIH Chemical Genomics Center [NCGC] MLPCN Grant: R03 MH092164 Assay Provider: Kyungjae Myung, NHGRI, NIH
3 uL of substrate reagent will be pipetted into each well in 1536-well white, solid-bottom plates using a FRD dispenser, followed by addition of 23 nL of DMSO or compounds by pintool. After compound addition, 1 µL of luciferase will be added into the wells. The plates will be read in a ViewLux CCD-based plate reader.

| SMILES | activity change, negative = inhibition [%] |
| --- | --- |
| COc1cc2c(cc1OC)[C@@H]1C(=O)c3ccc4c(c3OC1CO2)CC(C(C)C)O4 (some centres undefined) | -6.85 |
| CCCCCC1C(=O)O[C@H](C)[C@@H](NC(=O)c2cccc(NC=O)c2O)C(=O)OC(C)C1OC(=O)CC(C)C (some centres undefined) | 0.76 |
| CO/C1=C\C(C)=C\[C@@H](C)[C@@H](O)[C@H](C)C/C(C)=C/C=C/[C@H](OC)[C@H]([C@@H](C)[C@@H](O)[C@H](C)[C@H]2C[C@@H](O)[C@H](C)[C@@H](C(C)C)O2)OC1=O | 1.32 |
| COC[C@H]([C@@H](O)[C@@H](O)C(=O)NCC[C@@H](C)c1nc(/C=C/C[C@H]2OC3(C[C@H](O)[C@H]2C)OC([C@@H](C[C@@H](O)[C@@H](C)[C@@H](O)[C@@H](C)/C=C(C)/C(C)=C/C=C/C(C)=C\C#N)OC)[C@@H](OP(=O)(O)O)C3(C)C)co1)N(C)C (some centres undefined) | 3.95 |
| COc1cc2c(cc1OC)C1C(=O)c3c(cc4c(c3O)C=CC(C)(C)O4)OC1CO2 (centres undefined) | -21.9 |
| C[C@@H]1C[C@H]2CC[C@H](O2)[C@H](C)C(=O)O[C@@H](C)C[C@@H]2CC[C@@H](O2)[C@@H](C)C(=O)O[C@H](C)C[C@H]2CC[C@H](O2)[C@H](C)C(=O)O[C@@H](C)C[C@@H]2CC[C@@H](O2)[C@@H](C)C(=O)O1 | -15.6 |
| CN[C@@H]1C[C@@]2(C)O[C@@H]([C@@H]1OC)n1c3ccccc3c3c4c(c5c6ccccc6n2c5c31)C(=O)NC4 | 3.86 |
| C[C@@H]1C[C@@H]2[C@H]([C@H]3C=C(COC(=O)c4ccccc4)[C@@H](O)[C@]4(O)[C@@H](O)C(OC(=O)c5ccccc5)=C[C@@]14C3=O)C2(C)C | -2.41 |
| CCCCCCCCCCCCCC(=O)O[C@@H]1[C@@H](C)[C@@]2(O)[C@H](C=C(CO)C[C@]3(O)C(=O)C(C)=C[C@@H]23)[C@@H]2C(C)(C)C12OC(C)=O (some centres undefined) | -22.1 |
